According to ChEMBL document CHEMBL4296182, “CO-ADD screening of NIH NCI Diversity Set V”:
For part of these data: Entries with a potency or affinity are not part of this list.

Key:
Staphylococcus aureus = assay: Antibacterial activity against Staphylococcus aureus MRSA ATCC 43300 (CO-ADD:GP_020); MIC in CAMBH media using NBS plates, by Resazurin F(560/590); format: functional; conditions: Concentration 20 uM, ASSAY_TEST Inhibition of Bacterial Growth, detection method Resazurin, Fluorescence (ex560/em590), MEDIA CAMHB, plate type 384well, CORNING #3640, time 18 hr
Acinetobacter baumannii = assay: Antibacterial activity against Acinetobacter baumannii ATCC 19606 (CO-ADD:GN_034); MIC in CAMBH media using NBS plates, by Resazurin F(560/590); format: functional; conditions: Concentration 20 uM, ASSAY_TEST Inhibition of Bacterial Growth, detection method Resazurin, Fluorescence (ex560/em590), MEDIA CAMHB, plate type 384well, CORNING #3640, time 18 hr
Escherichia coli = assay: Antibacterial activity against Escherichia coli ATCC 25922 (CO-ADD:GN_001); MIC in CAMBH media using NBS plates, by Resazurin F(560/590); format: functional; conditions: Concentration 20 uM, ASSAY_TEST Inhibition of Bacterial Growth, detection method Resazurin, Fluorescence (ex560/em590), MEDIA CAMHB, plate type 384well, CORNING #3640, time 18 hr
Klebsiella pneumoniae = conditions: Concentration 20 uM; ASSAY_TEST Inhibition of Bacterial Growth; detection method Absorption (OD600); MEDIA CAMHB; plate type 384well; NBS; CORNING #3640; time 18 hr
Candida albicans = conditions: 20 µM
Cryptococcus neoformans = conditions: Concentration 20 uM; ASSAY_TEST Inhibition of Fungal Growth; detection method Resazurin; Absorption (OD600-OD570); plate type 384well; NBS; CORNING #3640

Compound | Inhibition (Staphylococcus aureus) [%] | Inhibition (Acinetobacter baumannii) [%] | Inhibition (Escherichia coli) [%] | Inhibition (Klebsiella pneumoniae) [%] | Inhibition (Candida albicans) [%] | Inhibition (Cryptococcus neoformans) [%]
CC(C)NC(=O)Nc1cccc(Cl)c1 | 12.4 | 7.15 | 6.41 | 8.52 | -1.88 | -9.01
CC(=O)Nc1cc(NC(C)=O)ncn1 | 12.16 | -10.63 | 12.12 | 16.66 | 3.12 | -1.27
COc1cc(Cl)c(CC(=O)c2c[nH]c3ccccc23)cc1OC | -6.42 | 2.77 | -1.53 | 5.86 | 3.17 | -1.97
Nc1ccc(NC(=O)c2ccc(C(=O)Nc3ccc(N)cc3)cc2)cc1 | 11.02 | -8.34 | 15.83 | 3.68 | 40.4 | 10.38
CCC(CC)c1ncc[nH]1 | -6.72 | -6.57 | 9.75 | 17.39 | -1.38 | -3.12
Cc1ccc([N+](=O)[O-])cc1NC(=O)Nc1cccc(F)c1 | 33.45 | -10.69 | 8.59 | 12.62 | 18.3 | -9.48
Cn1nc(SCc2ccccc2)c(=O)n(C(c2ccccc2)c2ccccc2)c1=O | 19.74 | -15.03 | 11.55 | 5.74 | 11 | -0.62
Cc1nc(O)c(Cc2ccccc2O)c(-c2ccccc2)n1 | 22.69 | -8.89 | 10.21 | 16.82 | 2.26 | 5.06
O=C(CC1(O)CCCCC1)OC1CCCC1 | -23.97 | 3.29 | -15.82 | -7.74 | 2.66 | 30.45
CC1=CC2C(C(O)CC3(C)C2CC(C)C32OCOC23COCO3)C2(C)C/C(=C/O)C(=O)C=C12 (stereo not given) | 18.36 | -11.09 | 9.35 | 4.64 | 15.1 | -16.69
Cn1cnc([N+](=O)[O-])c1N=C(N)N | -12.1 | -2.18 | 11.15 | 7.43 | -4.73 | 1.78
N#CCc1cnc2ccccc2n1 | 13.21 | -15.61 | 3.75 | 2.07 | -2.07 | -9.92
Oc1cc(CNC2CCCCC2)c(O)cc1CNC1CCCCC1 | 1.43 | -9.92 | 2.36 | 11.38 | 5.97 | -6.29
NCc1c(O)ccc2ccccc12 | 7.19 | -7.97 | -11.88 | 11.42 | 3.27 | 15.16
CCC1(CC)C(=O)NC(=S)N=C1N | 2.67 | -4.28 | 12.79 | 14.22 | 7.8 | -2.67
Cc1cc(=O)oc2cc(OS(C)(=O)=O)ccc12 | -6.24 | -3.66 | 13.01 | 7.19 | 0.46 | -11.39
NC1=NC(c2ccc(Cl)cc2)N(c2ccc(S(N)(=O)=O)cc2)C(N)=N1 (stereo not given) | -8.08 | 15.66 | 1.13 | 8.28 | -0.99 | -3.51
Nc1cc([N+](=O)[O-])ccc1N1C(=O)CCCC1=O | 5.36 | 15.02 | -8.9 | 10.57 | 7.24 | -9.22
O=C(c1ccccc1)C1C(c2ccccc2)C1[N+](=O)[O-] (stereo not given) | 0.24 | 5.31 | -7.09 | 8.34 | 7.18 | -2.68
CCOC(=O)c1cc(-c2ccccc2)nc2ccc(C)cc12 [NEOCINCHOPHEN] | 2.82 | 5.48 | -14.74 | 14.7 | 9.92 | 24.59
Cc1cc(C)n2c(C)nnc2c1 | -1.68 | -10.08 | 5.69 | 10.38 | -0.15 | -3
Nc1ccccc1Sc1cc(Cl)nnc1Cl | 10.59 | -10.6 | 6.4 | 13.76 | 6.84 | -6.72
Clc1ccc(Oc2nc3c(Cl)cccc3s2)cc1Cl | 12.48 | 12.9 | 4.52 | 1.06 | 1.36 | -15.72
O=C(Nc1ccc(O)c(C(=O)O)c1)Oc1ccccc1 | 5.63 | 12.9 | -6.34 | 11.35 | 5.9 | -2.46
C/C(=N\O)C1CC(CC(=O)O)C1(C)C (stereo not given) | -0.7 | -12.7 | 4.91 | 2.97 | 2.15 | -5.7

Compound | Inhibition (Staphylococcus aureus) [%] | Inhibition (Acinetobacter baumannii) [%] | Inhibition (Escherichia coli) [%] | Inhibition (Klebsiella pneumoniae) [%] | Inhibition (Candida albicans) [%] | Inhibition (Cryptococcus neoformans) [%]
NC(=O)c1ccccc1NC(=O)c1ccccc1Cl | -3.45 | -12.19 | 7.56 | 6.89 | 2.67 | -15.77
CCOC(=O)N1CCc2cc(OC)c(OC)c3c2c1cc1cc(OC)c(OC)cc13 | -2.61 | -15.62 | 19.24 | 9.85 | 5.76 | -3.38
CCCCc1c(C)nc(S)nc1O | 16.17 | -14.45 | 9.4 | 7.26 | 2.04 | -3.51
Clc1nc(Cl)nc(-c2cn(-c3ccccc3)c3ccccc23)n1 | 19.15 | 12.32 | 3.43 | 3.41 | -0.1 | 5.66
Nc1ccc(C(=O)Nc2cccc(N)c2)cc1 | 4.61 | -10.29 | 5.56 | 4.23 | 0.06 | -9.54
O=C1c2ccccc2C(=O)C1c1ccccn1 | -5.11 | -11.28 | 2.88 | 6.77 | 5.19 | -6.9
O=[N+]([O-])c1cccnc1Oc1cccnc1 | 16.25 | -14.38 | 11.2 | 9.34 | -2.59 | -10.27
Cc1nc2ccc(N)nc2nc1C | 15.94 | -14.31 | 16.52 | 12.13 | -1.28 | -2.36
CSc1nc2nc(C(O)c3ccccc3)nc-2c[nH]1 (stereo not given) | 9.64 | 6.4 | -14.24 | 16.25 | 8.94 | 28.87
CC1=NN(c2ccccc2)C(=O)C1/N=N/c1ccc(S(N)(=O)=O)cc1 (stereo not given) | -7.63 | 9.06 | 7.33 | 5.84 | 11.2 | -4.3
COc1ccn(C2CCCCO2)c(=O)n1 (stereo not given) | 1.35 | -10.23 | 3.33 | 6.04 | 0.65 | -5.3
O=C1CSC(=S)N1/N=C/c1c[nH]c2ccc(Br)cc12 | -3.88 | 11.83 | 4.81 | 26.71 | 19.6 | -14.16
COc1ccc(/C=C2/CCOC2=O)cc1 | -2.28 | -9.37 | 12.04 | 6.07 | 3.59 | -15.8
CCC(CNc1cc(OC)cc2cccnc12)NC1CCCCC1 (stereo not given) | 4.02 | 11.06 | 4.95 | 14.97 | -0.36 | -7.8
Oc1ccc(-c2nc3ccccc3s2)c(O)c1 | -7.97 | -9.73 | 5.22 | 6.81 | 13.4 | -4.68
CC(=O)Oc1ccc2cc(-c3ccccc3)c(=O)oc2c1 | 19.48 | 8.94 | -2.31 | 17.84 | 4.89 | -3.36
CSc1cccc(NC(=O)N2CCN(C)CC2)c1 | 0.63 | -10.8 | 6.03 | 6.8 | 3.78 | -18.46
Nc1ccc(/N=N/c2ccc(O)cc2)c(N)n1 | -3.88 | -10.7 | 0 | 0.93 | 0.86 | -14.36
O=C(Nc1nc2ccccc2s1)Nc1ccc([N+](=O)[O-])cc1Cl | 3.4 | 12.6 | -5.05 | 8.17 | 4.63 | -2.66
O=C1COc2c1ccc(O)c2O | 0.46 | -23.14 | 5.49 | 7.13 | 0.16 | -9.43
Cc1ccc(/C=C2\CCOC2=O)cc1 | 9.11 | -13.71 | 3.05 | 29.06 | 11.6 | 1.19
Cn1c2c(sc1=O)CCC2 | 14.81 | -10.92 | 5.93 | 16.07 | 2.06 | -0.94
Cc1nc([C@H]2CC[C@H]3[C@@H]4CCC5=CC(=O)CC[C@]5(C)[C@H]4CC[C@]23C)cs1 | 4.31 | 15.21 | 6.81 | 9.22 | 2.4 | -7.32
CCOC(=O)C(=O)Cc1nc2ccccc2s1 | 2.9 | -6.12 | 10.05 | 6.52 | 16 | -6.27
CC(C)N(C(=O)c1cccc([N+](=O)[O-])c1)C(C)C | 9.59 | -13.76 | 4.26 | 0.52 | 0.26 | -4.03
